Test results reported in publication PMC12820563, “FoxP3 forms a head-to-head dimer in vivo and stabilizes its multimerization on adjacent microsatellites”.
In all, about 16,000 sequences were measured (“rpm ratio (pull-down/input)”: median about 0.5, highest 2% from about 5.5 on). The sample as a whole holds a higher share of the highest values than the screen did.

What follows are sequences tested against T1, MBP-FoxP3dN (Mus musculus, UniProt Q99JB6 188-423) (assay: PD-seq (MBP pull-down with sequencing); 20 mM Tris-HCl pH 7.5, 100 mM NaCl, 1.5 mM MgCl2, 0.4 uM protein, 0.1 uM dsDNA library, 30 min, room temperature, amylose pull-down; high values mean tight binding). Details: protein: recombinant; tags: His6-MBP; chain copies: 2; dsDNA, one strand shown.
T1 sequence: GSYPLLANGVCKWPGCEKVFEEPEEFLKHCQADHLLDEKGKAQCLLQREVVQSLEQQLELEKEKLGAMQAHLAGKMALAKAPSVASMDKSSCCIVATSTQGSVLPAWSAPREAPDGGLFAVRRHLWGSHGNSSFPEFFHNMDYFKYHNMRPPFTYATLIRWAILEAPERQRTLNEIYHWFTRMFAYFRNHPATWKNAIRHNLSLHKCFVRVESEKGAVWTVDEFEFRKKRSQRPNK
How it was run: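 Protein and DNA were mixed at 0.4 µM and 0.1 µM and held for 30 min at room temperature in Tris pH 7.5 buffer with NaCl and MgCl2; the protein was a His6-MBP-tagged, N-terminally truncated mouse FoxP3 or FoxP1 fragment from E. coli, and the DNA a Klenow-filled double-stranded degenerate library. Amylose resin captured the complexes, which were washed three times. Binding is read as reads-per-million enrichment of pull-down versus input after Illumina sequencing, with replicates pooled.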
For “GATGATTGTTCTCCCAGCTGATGAATTACAGCCGTCGAGTAAACAAATTTTCCTAATCTTTCTGTTCAAGCGCCATCTAC”, the binding signal was 0.412 RPM ratio (pull-down/input).
With “GATGATTGTTCTCCCAGCTGATGAATTCGCCATTTCGAGTAAACAAATTTTCCTAATCTTTCTGTTCAAGCGCCATCTAC” the binding signal was 1.75 RPM ratio (pull-down/input).
In the case of “GATGATTGTTCTCCCAGCTGATGAATTACGTTGCTCGAGTAAACAAATTTTCCTAATCTTTCTGTTCAAGCGCCATCTAC”, the binding signal is reported as 1.14 RPM ratio (pull-down/input).
In the case of “GATGATTGTTCTCCCAGCTGATGAATTGAATAGATCGAGTAAACAAATTTTCCTAATCTTTCTGTTCAAGCGCCATCTAC”, the binding signal is reported as 0.257 RPM ratio (pull-down/input).
With “GATGATTGTTCTCCCAGCTGATGAATTTGTTAGTTCGAGTAAACAAATTTTCCTAATCTTTCTGTTCAAGCGCCATCTAC” the binding signal was 7.44 RPM ratio (pull-down/input).
“GATGATTGTTCTCCCAGCTGATGAATTGCGTAATTCGAGTAAACAAATTTTCCTAATCTTTCTGTTCAAGCGCCATCTAC” was tested, and the binding signal was 1.58 RPM ratio (pull-down/input).
With “GATGATTGTTCTCCCAGCTGATGAATTACCACGCTCGAGTAAACAAATTTTCCTAATCTTTCTGTTCAAGCGCCATCTAC” the binding signal was 0.466 RPM ratio (pull-down/input).
“GATGATTGTTCTCCCAGCTGATGAATTGCATTCTTCGAGTAAACAAATTTTCCTAATCTTTCTGTTCAAGCGCCATCTAC” was tested, and the binding signal was 4.62 RPM ratio (pull-down/input).
In the case of “GATGATTGTTCTCCCAGCTGATGAATTTGATTTCTCGAGTAAACAAATTTTCCTAATCTTTCTGTTCAAGCGCCATCTAC”, the binding signal is reported as 4.02 RPM ratio (pull-down/input).
With “GATGATTGTTCTCCCAGCTGATGAATTATGTTTTTCGAGTAAACAAATTTTCCTAATCTTTCTGTTCAAGCGCCATCTAC” the binding signal was 6.33 RPM ratio (pull-down/input).
With “GATGATTGTTCTCCCAGCTGATGAATTTCGCAGCTCGAGTAAACAAATTTTCCTAATCTTTCTGTTCAAGCGCCATCTAC” the binding signal was 2.01 RPM ratio (pull-down/input).
In the case of “GATGATTGTTCTCCCAGCTGATGAATTTGTTGTTTCGAGTAAACAAATTTTCCTAATCTTTCTGTTCAAGCGCCATCTAC”, the binding signal is reported as 7.66 RPM ratio (pull-down/input).
For “GATGATTGTTCTCCCAGCTGATGAATTTATTTGTTCGAGTAAACAAATTTTCCTAATCTTTCTGTTCAAGCGCCATCTAC”, the binding signal was 6.33 RPM ratio (pull-down/input).
“GATGATTGTTCTCCCAGCTGATGAATTGCTTGGGTCGAGTAAACAAATTTTCCTAATCTTTCTGTTCAAGCGCCATCTAC” was tested, and the binding signal was 0.775 RPM ratio (pull-down/input).
“GATGATTGTTCTCCCAGCTGATGAATTACCTGCTTCGAGTAAACAAATTTTCCTAATCTTTCTGTTCAAGCGCCATCTAC” was tested, and the binding signal was 0.326 RPM ratio (pull-down/input).
In the case of “GATGATTGTTCTCCCAGCTGATGAATTACGGCCATCGAGTAAACAAATTTTCCTAATCTTTCTGTTCAAGCGCCATCTAC”, the binding signal is reported as 1.15 RPM ratio (pull-down/input).
With “GATGATTGTTCTCCCAGCTGATGAATTTCTTTGCTCGAGTAAACAAATTTTCCTAATCTTTCTGTTCAAGCGCCATCTAC” the binding signal was 1.5 RPM ratio (pull-down/input).
For “GATGATTGTTCTCCCAGCTGATGAATTCAAGTGTTCGAGTAAACAAATTTTCCTAATCTTTCTGTTCAAGCGCCATCTAC”, the binding signal was 0.65 RPM ratio (pull-down/input).
In the case of “GATGATTGTTCTCCCAGCTGATGAATTTGTAATATCGAGTAAACAAATTTTCCTAATCTTTCTGTTCAAGCGCCATCTAC”, the binding signal is reported as 1.95 RPM ratio (pull-down/input).
With “GATGATTGTTCTCCCAGCTGATGAATTACAGCATTCGAGTAAACAAATTTTCCTAATCTTTCTGTTCAAGCGCCATCTAC” the binding signal was 5.18 RPM ratio (pull-down/input).
“GATGATTGTTCTCCCAGCTGATGAATTCGTATGCTCGAGTAAACAAATTTTCCTAATCTTTCTGTTCAAGCGCCATCTAC” was tested, and the binding signal was 2.01 RPM ratio (pull-down/input).
“GATGATTGTTCTCCCAGCTGATGAATTTTCTTTGTCGAGTAAACAAATTTTCCTAATCTTTCTGTTCAAGCGCCATCTAC” was tested, and the binding signal was 1.15 RPM ratio (pull-down/input).
“GATGATTGTTCTCCCAGCTGATGAATTGCTTATATCGAGTAAACAAATTTTCCTAATCTTTCTGTTCAAGCGCCATCTAC” was tested, and the binding signal was 1.61 RPM ratio (pull-down/input).
“GATGATTGTTCTCCCAGCTGATGAATTTTACGATTCGAGTAAACAAATTTTCCTAATCTTTCTGTTCAAGCGCCATCTAC” was tested, and the binding signal was 0.308 RPM ratio (pull-down/input).
With “GATGATTGTTCTCCCAGCTGATGAATTTTTATTATCGAGTAAACAAATTTTCCTAATCTTTCTGTTCAAGCGCCATCTAC” the binding signal was 0.779 RPM ratio (pull-down/input).
In the case of “GATGATTGTTCTCCCAGCTGATGAATTTGATTGTTCGAGTAAACAAATTTTCCTAATCTTTCTGTTCAAGCGCCATCTAC”, the binding signal is reported as 6.32 RPM ratio (pull-down/input).
In the case of “GATGATTGTTCTCCCAGCTGATGAATTTACTTTCTCGAGTAAACAAATTTTCCTAATCTTTCTGTTCAAGCGCCATCTAC”, the binding signal is reported as 1.32 RPM ratio (pull-down/input).
With “GATGATTGTTCTCCCAGCTGATGAATTTAGCTGTTCGAGTAAACAAATTTTCCTAATCTTTCTGTTCAAGCGCCATCTAC” the binding signal was 1.7 RPM ratio (pull-down/input).
With “GATGATTGTTCTCCCAGCTGATGAATTTAGATTCTCGAGTAAACAAATTTTCCTAATCTTTCTGTTCAAGCGCCATCTAC” the binding signal was 0.815 RPM ratio (pull-down/input).
In the case of “GATGATTGTTCTCCCAGCTGATGAATTTATCGAGTCGAGTAAACAAATTTTCCTAATCTTTCTGTTCAAGCGCCATCTAC”, the binding signal is reported as 0.379 RPM ratio (pull-down/input).
For “GATGATTGTTCTCCCAGCTGATGAATTTGTTGTATCGAGTAAACAAATTTTCCTAATCTTTCTGTTCAAGCGCCATCTAC”, the binding signal was 7.55 RPM ratio (pull-down/input).
With “GATGATTGTTCTCCCAGCTGATGAATTCGTCCGTTCGAGTAAACAAATTTTCCTAATCTTTCTGTTCAAGCGCCATCTAC” the binding signal was 0.459 RPM ratio (pull-down/input).
With “GATGATTGTTCTCCCAGCTGATGAATTTCTATGCTCGAGTAAACAAATTTTCCTAATCTTTCTGTTCAAGCGCCATCTAC” the binding signal was 0.385 RPM ratio (pull-down/input).
With “GATGATTGTTCTCCCAGCTGATGAATTTCGGAGGTCGAGTAAACAAATTTTCCTAATCTTTCTGTTCAAGCGCCATCTAC” the binding signal was 0.25 RPM ratio (pull-down/input).
In the case of “GATGATTGTTCTCCCAGCTGATGAATTTAATACATCGAGTAAACAAATTTTCCTAATCTTTCTGTTCAAGCGCCATCTAC”, the binding signal is reported as 0.619 RPM ratio (pull-down/input).
